Compounds with a hit are over-represented: about 1.8% of the library has one in this group of screens.
RPL19A-GFP yeast – modulators of TOR pathway RPL19A-GFP in S. cerevisiae. S. cerevisiae RPL19A-GFP strain, flow cytometry, 3 h; active compounds read low. percent response vs DMSO, % at 10 µM. 0.3% of 330,000 active;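 active = percent response vs DMSO below 50%; inconclusive = fewer than 70 events counted for the yeast strain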;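 also: median channel GFP fluorescence of the barcoded RPL19A-GFP strain; ratio of sample median GFP to plate DMSO average so 100% = DMSO; lower means less RPL19A-GFP as with rapamycin TOR inhibition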
MEP2-GFP yeast – yeast TOR pathway MEP2-GFP modulation; S. cerevisiae MEP2-GFP strain, flow cytometry GFP, 3 h; 100% = DMSO control level; 0.51% of 330,000 active; GFP response vs DMSO, % at 10 µM;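 active = GFP response versus DMSO above a set limit, roughly screen mean plus 3 SD, cut at about 180% in these data; inconclusive = fewer than 70 cells counted for a yeast strain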;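 also: median GFP fluorescence of the barcode-gated MEP2-GFP cells per well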
CIT2 TOR yeast – yeast TOR pathway CIT2-GFP modulation; GFP response vs DMSO, % at 10 µM; S. cerevisiae CIT2-GFP strain, flow cytometry, 3 h; 100 means same as DMSO wells; 0.065% of 320,000 active;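 active = GFP response relative to DMSO above a set limit, near the screen mean plus 3 SD, cut at about 150% in these data; inconclusive = Fewer than 70 cells measured for a yeast strain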;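 also: ratio of well median GFP fluorescence to mean of DMSO wells on the plate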
AGP1-GFP MLPCN – alters AGP1-GFP fluorescence in TOR pathway yeast screen | GFP response vs DMSO, % at 10 µM | 0.02% of 320,000 active | S. cerevisiae AGP1-GFP multiplex flow cytometry, 3 h; GFP as percent of DMSO wells;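 active = GFP response relative to DMSO above a set limit, near screen average plus 3 SD, cut at about 150% in these data; inconclusive = fewer than 70 cells counted for the yeast strain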;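 also: median GFP channel fluorescence of the gated AGP1 strain per well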
Myeloid diff 2 – promotes myeloid progenitor differentiation; ER-HoxA9 myeloid progenitors, lysozyme-GFP differentiation, flow cytometry; calls only at 10 µM; 1% of 360,000 active;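 active = normalized GFP-positive differentiation at or above the plate's own cutoff, the solvent-only control mean plus 3 SD; inconclusive = no clear call, values can overlap the other calls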;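 also: cells exposed to compound for four days before flow analysis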
LAP4 TOR yeast – alters LAP4-GFP fluorescence in TOR pathway yeast screen; GFP response vs DMSO, % at 10 µM; S. cerevisiae LAP4-GFP multiplex, flow cytometry GFP, 3 h; median GFP as percent of DMSO wells; 0.34% of 320,000 active;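 active = GFP response vs DMSO above a set limit, about the screen mean plus 3 SD, cut at about 150% in these data; inconclusive = under 70 cell events counted for the yeast strain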
Numbers without * were called inactive; i = inactive; ? = inconclusive; nt = not tested or not shown; + = active, no number; [ ] = dose if it differs, or a comment.

SMILES	RPL19A-GFP yeast	MEP2-GFP yeast	CIT2 TOR yeast	AGP1-GFP MLPCN	Myeloid diff 2	LAP4 TOR yeast
COc1cc(/C=C(\C#N)C(=O)c2ccc(O)c(O)c2)cc(I)c1O	98	103	78	86	+	127
Cc1ccc(NC(=O)[C@H](C)NC(=O)C2CCN(C(=O)[C@H](CC(C)C)NC(=O)OC(C)(C)C)CC2)cc1	104	115	100	99	i	96
O=C(CSc1nnc(-c2ccc(F)cc2)o1)N1CCN(C(=O)c2ccco2)CC1	100	107	98	109	?	101
COc1ccccc1CNC(=O)COC(=O)C12CC3CC(CC(O)(C3)C1)C2	96	100	94	93	i	104
CN(CCNC(=O)C1CCN(c2ncnc3c2nc2n3CCCCC2)CC1)Cc1ccccc1	91	93	99	99	+	90
Cc1ccc(C(=O)Oc2ccc([N+](=O)[O-])cc2)cc1S(=O)(=O)N1CCCCCC1	100	98	96	99	i	92
CCC(=O)N1CCc2cc(S(=O)(=O)CCC(=O)Nc3ccc(OC)cc3)ccc21	20*[may fluoresce violet]	132	?	?	i	77
Cc1c(C(=O)N2CCOCC2)[nH]c2c1C(=O)CC(c1ccccc1Cl)C2 (configuration not stated)	101	104	102	104	i	102
Cc1ccc(CCNC(=O)CCS(=O)(=O)c2ccc3c(c2)oc(=O)n3C)cc1	52	207*[may fluoresce violet]	?	?	i	91
COCCNC(=O)C(=O)Nc1cc2c3c(c1)CC(=O)N3CCC2	61	226*[may fluoresce violet]	?	18	i	89
CCCCn1c(=O)[nH]c(=O)c2c1nc(-c1ccccc1F)n2Cc1ccccc1OC	96	98	86	99	i	92
CCOC(=O)C1=C(c2ccccc2)NC(SCC(=O)Nc2ccc(C)cc2)=C(C#N)C1c1ccco1 (configuration not stated)	19*[may fluoresce violet]	271*[may fluoresce violet]	?	?	i	89
CCC(=O)N/C(N)=N/c1nc(C)c2cc(C)c(C)cc2n1	105	89	123	118	i	117
COC(=O)c1ccccc1NC(=O)[C@@H]1CCC(=O)N1C1OC(=O)c2c1ccc(OC)c2OC (some centres not stated)	99	108	97	101	+	104
CCOc1ccc2ccc(OCC)c(/C=N/n3cnnc3)c2c1	106	105	104	98	i	94
Cc1cccc2nc(-c3cccnc3)c(NCCC(C)C)n12	108	179*	145	108	i	149
CC(CCc1ccccc1)NC(=O)c1ccc(Br)cc1 (configuration not stated)	100	100	93	112	i	108
O=S(=O)(c1ccccc1)N1CN(c2ccc(F)cc2F)c2nc3ccccc3nc21	103	107	100	94	i	90
CCC(=NCCc1ccc(OC)c(OC)c1)C1=C(O)CC(C)(C)CC1=O	105	108	111	107	i	97
CN(C)S(=O)(=O)c1cccc(C(=O)N2CCN(S(=O)(=O)c3ccc4c(c3)OCCO4)CC2)c1	nt	nt	nt	nt	i	nt
O=C(NC1CCCCC1)c1ccc2snnc2c1	37*[may fluoresce violet]	364*[may fluoresce violet]	?	?	i	79
CC(=O)N1N=C(c2ccco2)CC1c1cc2cc(C)ccc2nc1Cl (configuration not stated)	100	100	98	109	+	110
CC(=O)Nc1ccccc1OCC(=O)N(Cc1ccccc1)C(C)C	98	84	86	96	+	90
Cc1nn(C)c(C(=O)Sc2ccccc2)c1[N+](=O)[O-]	101	99	96	110	i	129
CCn1c(SCC(=O)Nc2ccc(F)cc2)nnc1-c1cnccn1	38*[may fluoresce violet]	169	?	19	i	84
SMILES	RPL19A-GFP yeast	MEP2-GFP yeast	CIT2 TOR yeast	AGP1-GFP MLPCN	Myeloid diff 2	LAP4 TOR yeast
O=C(Nc1ccc(F)cc1F)C1CCCN1S(=O)(=O)c1ccc(-c2ccc(=O)[nH]n2)s1 (configuration not stated)	42*[may fluoresce violet]	253*[may fluoresce violet]	?	?	i	48
N#Cc1cc2cc3c(cc2nc1SCC(=O)N1CCOCC1)OCO3	106	107	100	101	i	91
Cc1cc(C)n(-c2ccc(F)cc2CN2CCN(Cc3ccccc3)C(CCO)C2)n1 (configuration not stated)	101	101	98	99	i	109
CCOC(=O)c1cnn(-c2nc(SC)nc3sc4c(c23)CCCC4)c1N	72	187*[may fluoresce violet]	?	nt	i	100
Cc1ccc(NC(=O)c2ccc(-c3nn(C)c(=O)c4ccccc34)cc2)cc1	94	96	95	89	+	92
O=C(/C=C/c1ccc(-c2ccccc2[N+](=O)[O-])o1)c1ccc(Br)cc1	99	98	93	93	i	162*
COc1ccc(C(=O)Nc2ncc3c(n2)CC(C)CC3=O)cc1 (configuration not stated)	101	102	100	96	i	91
CCCCc1nnc(NC(=O)c2nc3nccc(C)n3n2)s1	98	215*	122	118	i	123
COCCSc1nnc(NC(=O)Cc2ccc(OC)cc2)s1	88	87	91	92	i	95
CCCn1nc(C(=O)OCC(=O)c2ccc3c(c2)NC(=O)CO3)c2ccccc2c1=O	60	+	169*	254*	i	346*
CCCC12CN3CC(C)(CN(C1)C3c1ccc(OC(C)C)cc1)C2=O (configuration not stated)	97	96	100	95	i	92
O=C(Nc1cccc(F)c1)C1CCN(C(=O)c2ccco2)CC1	101	94	103	101	i	89
O=C(CCc1nnc(Cc2c[nH]c3ccccc23)o1)NC1CCCC1	100	107	107	107	i	106
Cn1c(=O)c2c(SCC(=O)Nc3nccs3)nc(C3CC3)nc2n(C)c1=O	93	101	100	100	+	102
COc1ccc(S(=O)(=O)NCCNC(=O)N2CCOCC2)cc1	97	114	173*[may fluoresce green]	125	i	114
CCOc1cc(C)nc(N2CCC(C(=O)Nc3ccccc3OCC)CC2)n1	95	113	99	98	i	95
CN(C(=O)CSc1nc2ccccc2c(=O)n1-c1ccc(F)cc1F)C1CCS(=O)(=O)C1 (configuration not stated)	101	101	101	99	i	91
COc1ccc2ccccc2c1/C=N/Nc1ccc(Cl)c(C(=O)O)c1	97	94	109	89	i	74
CCOC(=O)N1CCN(S(=O)(=O)c2ccc(C(=O)Nc3sc4c(c3C(N)=O)CCN(CC)C4)cc2)CC1	98	102	98	112	i	110

Screening results deposited in PubChem BioAssay by NMMLSC.
